Results: the supplement of paper PMC3334620
Over roughly 33,000 sequences, “E-score (-0.5 to 0.5)” has its median near -0.054; the highest 2% begin near 0.35. The sample as a whole holds a higher share of the highest values than the screen did.

target: T1, Stb5 (UniProt P38699); experiment: PBM E-score (8-mer binding enrichment) (E-score (-0.5 to 0.5)); higher = stronger / more preferred TF binding; settings: protein concentration: 200 nM; construct: GST-full length
T1 sequence: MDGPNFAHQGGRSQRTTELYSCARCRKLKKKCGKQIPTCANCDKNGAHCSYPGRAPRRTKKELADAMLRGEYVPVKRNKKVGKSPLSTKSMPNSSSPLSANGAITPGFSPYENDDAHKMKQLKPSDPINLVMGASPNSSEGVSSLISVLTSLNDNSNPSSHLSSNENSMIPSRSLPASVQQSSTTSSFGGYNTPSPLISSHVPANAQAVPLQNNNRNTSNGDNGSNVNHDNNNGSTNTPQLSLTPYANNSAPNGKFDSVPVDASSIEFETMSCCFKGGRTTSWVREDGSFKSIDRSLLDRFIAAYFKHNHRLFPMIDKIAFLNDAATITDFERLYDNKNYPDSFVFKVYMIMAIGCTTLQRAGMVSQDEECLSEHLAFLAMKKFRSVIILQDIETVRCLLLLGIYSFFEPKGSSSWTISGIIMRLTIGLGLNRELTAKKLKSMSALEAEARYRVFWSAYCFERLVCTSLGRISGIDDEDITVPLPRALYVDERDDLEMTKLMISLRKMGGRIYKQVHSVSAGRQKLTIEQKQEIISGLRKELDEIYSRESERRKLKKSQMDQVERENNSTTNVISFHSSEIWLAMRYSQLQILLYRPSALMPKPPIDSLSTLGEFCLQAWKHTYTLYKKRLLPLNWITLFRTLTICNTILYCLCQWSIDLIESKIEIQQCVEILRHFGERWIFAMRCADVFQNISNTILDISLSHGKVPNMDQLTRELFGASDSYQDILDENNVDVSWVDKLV
Summary of the method: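 E-scores (a modified Wilcoxon-Mann-Whitney statistic) were assigned by the Universal PBM Analysis Suite to every ungapped eight-base word pooled with its reverse complement. The input came from universal all-10-mer Agilent arrays made double-stranded by primer extension and probed with GST-tagged yeast transcription factors at about 100-200 nM. Fluorescent anti-GST detected bound protein, and masliner normalised the scans.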

Row | Sequence | PBM E-score
1 | AGCTCCGC | 0.406
2 | GCTTGAAA | -0.11
3 | AATGACCA | -0.133
4 | ACCTCCGT | 0.302
5 | GACCGCTA | 0.359
6 | AACGTTGT | -0.107
7 | GGCCGATA | 0.266
8 | ACGGTGTG | 0.288
9 | AGATGCGA | 0.0797
10 | ACCGACGC | 0.306
11 | GCAAAGGC | 0.115
12 | CCCCCCCG | -0.255
13 | ACTCGACT | -0.224
14 | ACTGCGAC | 0.202
15 | CCCCGGGA | 0.268
16 | GATGCCGA | 0.332
17 | ACCCCCTC | -0.265
18 | ACCGCCAA | 0.276
19 | GACCGACC | 0.308
20 | ATATACCC | 0.371
21 | CGACTTAC | 0.0696
22 | AGGGTGTC | -0.106
23 | ATGAACCA | -0.252
24 | ACCGCTCC | 0.323

Row | Sequence | PBM E-score
25 | GGTCTTAA | 0.355
26 | GCGTCGGA | 0.345
27 | CACACCGG | 0.327
28 | CTATGCGC | 0.116
29 | ACCGGGCA | 0.276
30 | CAAGATGG | -0.13
31 | TAGGTCCA | -0.0733
32 | TACCGCCA | 0.323
33 | ATACTATG | -0.0158
34 | CTAAGAAC | 0.00444
35 | AGCGATGC | -0.112
36 | CGCCGCTA | 0.412
37 | CCGTTACC | 0.19
38 | ACCTCCGA | 0.364
39 | AGTCCGCG | 0.339
40 | AACATATT | -0.109
41 | GCACCGCC | 0.377
42 | AAGGCCGA | 0.46
43 | AACACCCT | -0.128
44 | AAGGCCTG | -0.0882
45 | AGTCGGAG | 0.302
46 | AAACCGGC | 0.268
47 | GCACTGGC | -0.0607
48 | ATGTCCGA | 0.412

Row | Sequence | PBM E-score
49 | AAGAGTCC | 0.118
50 | CTGTGTCC | 0.136
51 | AACCGACC | 0.244
52 | CCCCCGCA | 0.154
53 | AATACCGT | 0.438
54 | AATTCTCG | -0.186
55 | GGGGGTGA | -0.123
56 | CTGACTTC | 0.00183
57 | GGGTCATA | -0.00196
58 | CCTTCCCG | -0.125
59 | AAGGCTCT | -0.214
60 | CAGCTCCG | 0.136
61 | AGGTCCAG | -0.156
62 | CGCTAGAG | 0.0369
63 | AGCGGCTG | 0.0872
64 | AAGCGCCT | 0.0194
65 | ATTCCTTC | -0.0881
66 | CGCGGTTC | 0.205
67 | CTAACACA | -0.0526
68 | AGACCAGG | -0.149
69 | ACCGCTAA | 0.263
70 | ACCCCGGC | 0.343
71 | CCGCGGAA | 0.265
72 | CAAGTACA | -0.12

Row | Sequence | PBM E-score
73 | GAGCCCGA | 0.264
74 | CTATGTCC | 0.232
75 | ACGGGAAC | 0.205
76 | CCCCGTGC | 0.375
77 | CAGGCCGC | 0.187
78 | CGGACTAA | 0.428
79 | GGGGTTTA | 0.329
80 | AACCGTCG | 0.212
81 | CAGCTGGG | -0.0897
82 | GCGGTGGA | 0.177
83 | TCCAACAA | -0.129
84 | AGCGCCTC | -0.0428
85 | CTATCCGC | 0.0573
86 | ACGTGGGA | -0.265
87 | ATCGGGGC | 0.356
88 | AGGTGCGC | 0.0592
89 | ATAAGCCA | -0.107
90 | ACCGCCTC | 0.313
91 | GATGCCGC | 0.349
92 | CGGATATA | 0.443
93 | CGGTCACG | 0.149
94 | CGCAGCAA | -0.192
